Laboratory results published in ChEMBL document CHEMBL4513146, “CO-ADD screening of Karazin Kharkiv National University (Ukraine) compounds”.
Measured potencies and affinities stand elsewhere.

Tests used:
Klebsiella pneumoniae = conditions: Concentration 32 ug.mL-1;; ASSAY_TEST Inhibition of Bacterial Growth; detection method Absorption (OD600); MEDIA CAMHB; plate type 384well; NBS; CORNING #3640; time 18 hr
Candida albicans = conditions: Concentration 32 ug.mL-1; ASSAY_TEST Inhibition of Fungal Growth; detection method Absorption (OD530)
Cryptococcus neoformans = conditions: Concentration 32 ug.mL-1; ASSAY_TEST Inhibition of Fungal Growth; detection method Resazurin; Absorption (OD600-OD570); plate type 384well; NBS; CORNING #3640

## N#Cc1cccc(Cn2nc3ccc(S(=O)(=O)N4CCCCCC4)cn3c2=O)c1
Klebsiella pneumoniae
  Inhibition: 8.88%
Candida albicans
  Inhibition: -0.26%
Cryptococcus neoformans
  Inhibition: -9.97%

## COc1ccc(CNC(=O)Cn2nc3c(N4CCN(c5ccccc5)CC4)nccn3c2=O)cc1
Klebsiella pneumoniae
  Inhibition: 14.33%
Candida albicans
  Inhibition: 4.36%
Cryptococcus neoformans
  Inhibition: -9.25%

## COC(=O)c1ccccc1NC(=O)Cn1nc2c3cc(-c4ccc(OC)cc4)nn3ccn2c1=O
Klebsiella pneumoniae
  Inhibition: 20.11%
Candida albicans
  Inhibition: 0.77%
Cryptococcus neoformans
  Inhibition: -26.84%

## COc1ccc(OC)c(NC(=O)Cn2nc3ccc(-c4ccc(Cl)cc4)nn3c2=O)c1
Klebsiella pneumoniae
  Inhibition: 15.39%
Candida albicans
  Inhibition: 0.24%
Cryptococcus neoformans
  Inhibition: -17.15%

## CCCc1nnc2c(=O)n(CC(=O)Nc3ccc(C(C)=O)cc3)c3ccccc3n12
Klebsiella pneumoniae
  Inhibition: 3.81%
Candida albicans
  Inhibition: -1.78%
Cryptococcus neoformans
  Inhibition: -9.17%

## O=C(CSc1nnc2c(=O)n(-c3ccccc3)ccn12)Nc1ccc2c(c1)OCO2
Klebsiella pneumoniae
  Inhibition: 8.73%
Candida albicans
  Inhibition: 0.46%
Cryptococcus neoformans
  Inhibition: -18.26%

## Cc1ccc(NC(=O)CSc2nc3ccccc3n3c(C)nnc23)cc1C
Klebsiella pneumoniae
  Inhibition: -6.18%
Candida albicans
  Inhibition: 44.31%
Cryptococcus neoformans
  Inhibition: -14.42%

## O=C(Cn1nc2c(N3CCOCC3)nccn2c1=O)NCc1ccc(C(F)(F)F)cc1
Klebsiella pneumoniae
  Inhibition: 3.05%
Candida albicans
  Inhibition: 1.76%
Cryptococcus neoformans
  Inhibition: -5.37%

## Cc1cccc(NC(=O)Cn2nc3ccc(-c4ccc(Cl)cc4)nn3c2=O)c1
Klebsiella pneumoniae
  Inhibition: 7.75%
Candida albicans
  Inhibition: 3.82%
Cryptococcus neoformans
  Inhibition: -6.79%

## CCOC(=O)c1ccc(NC(=O)Cn2nc3c4cc(-c5ccc(C)c(C)c5)nn4ccn3c2=O)cc1
Klebsiella pneumoniae
  Inhibition: 1.25%
Candida albicans
  Inhibition: 1.14%
Cryptococcus neoformans
  Inhibition: -10.15%

## CCc1ccc(NC(=O)Cn2nc3c(=O)n(-c4ccc(Br)cc4)ccn3c2=O)cc1
Klebsiella pneumoniae
  Inhibition: -9.6%
Candida albicans
  Inhibition: 4.29%
Cryptococcus neoformans
  Inhibition: -8.7%

## O=C(Cn1nc2ccc(Sc3cccc(F)c3)nn2c1=O)Nc1ccc(Cl)cc1
Klebsiella pneumoniae
  Inhibition: -0.35%
Candida albicans
  Inhibition: 14.09%
Cryptococcus neoformans
  Inhibition: -7.49%

## Cc1ccc(-n2ccn3c(=O)n(Cc4cccc(F)c4)nc3c2=O)cc1C
Klebsiella pneumoniae
  Inhibition: 5.72%
Candida albicans
  Inhibition: 0.74%
Cryptococcus neoformans
  Inhibition: -14.54%

## O=C(CSc1nnc2c(=O)n(-c3ccc(F)c(F)c3)ccn12)c1c[nH]c2ccccc12
Klebsiella pneumoniae
  Inhibition: 5.97%
Candida albicans
  Inhibition: 22.97%
Cryptococcus neoformans
  Inhibition: -8.04%

## COc1ccc(-c2cc3c4nn(CC(=O)Nc5ccc(OC)c(OC)c5)c(=O)n4ccn3n2)cc1
Klebsiella pneumoniae
  Inhibition: 11.9%
Candida albicans
  Inhibition: -0.77%
Cryptococcus neoformans
  Inhibition: -19.32%

## Cc1ccc(Oc2nccn3c(=O)n(CC(=O)Nc4ccc(C)cc4Br)nc23)cc1
Klebsiella pneumoniae
  Inhibition: 1.71%
Candida albicans
  Inhibition: 0.3%
Cryptococcus neoformans
  Inhibition: -4.1%

## Cc1ccc(Oc2nccn3c(=O)n(CC(=O)Nc4cc(F)ccc4F)nc23)cc1
Klebsiella pneumoniae
  Inhibition: 10.7%
Candida albicans
  Inhibition: 4.41%
Cryptococcus neoformans
  Inhibition: -11.42%

## CCOc1ccccc1CNC(=O)CCc1nnc2ccc(-c3ccc(C)cc3)nn12
Klebsiella pneumoniae
  Inhibition: 6.87%
Candida albicans
  Inhibition: 2.37%
Cryptococcus neoformans
  Inhibition: -5.38%

## COc1cccc(Oc2nccn3c(=O)n(CC(=O)Nc4ccc(Br)cc4F)nc23)c1
Klebsiella pneumoniae
  Inhibition: 17.17%
Candida albicans
  Inhibition: 0.55%
Cryptococcus neoformans
  Inhibition: -10.01%

## O=c1n(Cc2ccc3c(c2)OCO3)nc2c(S(=O)(=O)N3CCCCC3)cccn12
Klebsiella pneumoniae
  Inhibition: 10.73%
Candida albicans
  Inhibition: 3.52%
Cryptococcus neoformans
  Inhibition: -6.79%

## COc1cccc(CN(c2ccc(C(C)C)cc2)S(=O)(=O)c2cccn3cnnc23)c1
Klebsiella pneumoniae
  Inhibition: 13.52%
Candida albicans
  Inhibition: 10.84%
Cryptococcus neoformans
  Inhibition: -11.09%

## O=C(Cn1nc2c(Oc3ccccc3)nccn2c1=O)Nc1ccc(Cl)cc1
Klebsiella pneumoniae
  Inhibition: 8.01%
Candida albicans
  Inhibition: -0.31%
Cryptococcus neoformans
  Inhibition: -10.29%

## CC(C)NC(=O)Cn1nc2n(Cc3ccco3)c(=O)c3sccc3n2c1=O
Klebsiella pneumoniae
  Inhibition: 9.3%
Candida albicans
  Inhibition: 0.87%
Cryptococcus neoformans
  Inhibition: -5.24%

## CC(=O)c1ccc(NC(=O)Cn2nc3ccc(-c4ccc(C)c(C)c4)nn3c2=O)cc1
Klebsiella pneumoniae
  Inhibition: 0%
Candida albicans
  Inhibition: 0.28%
Cryptococcus neoformans
  Inhibition: -8.82%

## Cc1c(Cl)cccc1NC(=O)Cn1nc2c3c4c(sc3ncn2c1=O)CCCCC4
Klebsiella pneumoniae
  Inhibition: 9.28%
Candida albicans
  Inhibition: 4.44%
Cryptococcus neoformans
  Inhibition: -27.44%

## COc1ccc(NC(=O)c2ccc3nn(CC(=O)Nc4ccccc4C(F)(F)F)c(=O)n3c2)cc1
Klebsiella pneumoniae
  Inhibition: 0.14%
Candida albicans
  Inhibition: 5.37%
Cryptococcus neoformans
  Inhibition: -8.24%

## O=C(CSc1nnc2c(=O)n(-c3cccc(F)c3)ccn12)N1CCN(c2ccc(F)cc2)CC1
Klebsiella pneumoniae
  Inhibition: 10.19%
Candida albicans
  Inhibition: 2.58%
Cryptococcus neoformans
  Inhibition: -3.61%
